Measurements reported in PubChem BioAssay (NCI).
This is part of a sample that, as a whole, favours compounds with a hit. Of some 79,000 tested, about 15% had one in any assay. Active and inactive are the calls of the source. Rule as the data show it: active = growth inhibition above about 70%; inactive = the rest.

What was measured:
[1] = NCI Yeast Anticancer Drug Screen. Data for the rad50 strain (AID 155);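 also: 0% = growth of vehicle-only cultures of the same strain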; conditions: S. cerevisiae rad50 strain growth inhibition; at 50.0 µM; stronger effect = higher value
Summary of the method: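 Growth of the mutant yeast was measured after compound exposure and referenced to vehicle-treated cultures.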

[2] = NCI Yeast Anticancer Drug Screen. Data for the mec2-1 strain (AID 157); conditions: S. cerevisiae mec2-1 strain, at 50.0 µM, stronger effect = higher value
Summary of the method: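 Yeast mec2-1 mutant treated with compound. Readout: growth inhibition vs vehicle controls.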

[3] = NCI Yeast Anticancer Drug Screen. Data for the sgs1 mgt1 strain (AID 161);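 also: 0% = growth of cultures given vehicle only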; conditions: S. cerevisiae sgs1 mgt1 strain, at 50.0 µM, stronger effect = higher value
Summary of the method: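 Mutant yeast exposed to compound; growth scored against vehicle-only wells.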

[4] = NCI Yeast Anticancer Drug Screen. Data for the cln2 rad14 strain (AID 165);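 also: 0% = growth equal to vehicle treated cultures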; conditions: S. cerevisiae cln2 rad14 strain, at 50.0 µM, stronger effect = higher value
Summary of the method: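 cln2 rad14 yeast strain; compound exposure; growth inhibition read vs vehicle controls.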

[5] = NCI Yeast Anticancer Drug Screen. Data for the bub3 strain (AID 167); conditions: S. cerevisiae bub3 mutant strain, at 50.0 µM, stronger effect = higher value
Summary of the method: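 Whole-cell yeast assay. The mutant strain was incubated with compounds, and growth inhibition was determined by comparison with vehicle-treated cells.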

[6] = NCI Yeast Anticancer Drug Screen. Data for the mlh1 rad18 strain (AID 175); conditions: S. cerevisiae mlh1 rad18 strain growth inhibition; at 50.0 µM; stronger effect = higher value
Summary of the method: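 Yeast w/ defined DNA-repair lesions; compound exposure; growth vs vehicle controls → % inhibition.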

Measured: growth inhibition

CC(Cl)CN1CCCCC1 (centres undefined) (tested in a mixture with another compound)
inactive: [1] 15.2% | [2] 1.25% | [3] 23.8% | [4] 7.75% | [5] 3.2% | [6] 17.9%

O=C1C(=C([O-])c2ccccc2)C(=O)c2ccccc21.O=C1C(=C([O-])c2ccccc2)C(=O)c2ccccc21.[Fe+2]
inactive: [1] 19.4% | [2] 28.9% | [3] 14.6% | [4] 22.2% | [5] 28.1% | [6] 15.8%

Clc1ccc(-c2ccccc2)cc1Cl
inactive: [1] 12.9% | [2] -12.5% | [3] -8.85% | [4] -0.8% | [5] 14.6% | [6] 1.9%

Cc1nc2cccc(F)c2c(=O)n1-c1nnc(C(F)(F)F)s1
inactive: [1] 16.9% | [2] 8.8% | [3] 16.5% | [4] 10.8% | [5] -6.4% | [6] 15.5%

CN(C(=O)COc1ccc([N+](=O)[O-])cc1Cl)c1ccc(S(=O)(=O)F)cc1
inactive: [1] 13.8% | [2] -1.85% | [3] -10.9% | [4] -10.4% | [5] 1.25% | [6] 16.5%

O=[C-]/C=C/c1ccccc1.[C-]#[O+].[C-]#[O+].[Fe+2].[c-]1ccccc1
inactive: [1] 21.8% | [2] 2.5% | [3] 5.95% | [4] -3% | [5] -7.1% | [6] 7.15%

Cc1cccc(CCl)c1
inactive: [1] -7.05% | [2] -46.3% | [3] -23.3% | [4] -0.45% | [5] -40.9% | [6] -23.4%

COc1cc(C2c3cc4c(cc3C(O)[C@H]3COC(=O)[C@@H]23)OCO4)cc(OC)c1O (some centres undefined)
inactive: [1] -36.4% | [2] -28.7% | [3] -28.8% | [4] 16.6% | [5] 6.55% | [6] -7.9%

CC(=O)OCC1OC(n2ncc3c(N4CC4)ncnc32)C(OC(C)=O)C1OC(C)=O (centres undefined)
inactive: [1] 7.7% | [2] -12.6% | [3] -21.3% | [4] 6.65% | [5] 1.45% | [6] 4.25%

CC(=O)O[C@H]1C(=O)[C@@]2(C)[C@H]([C@H](OC(=O)c3ccccc3)[C@@]3(O)C[C@H](O)C(C)=C1C3(C)C)[C@]1(OC(C)=O)CO[C@@H]1C[C@@H]2O
inactive: [1] 8.05% | [2] -10.9% | [3] 6% | [4] 8.35% | [5] 12.5% | [6] -0.15%

CC(=O)C1CCC2C3CC=C4CC(OOS(=O)c5ccc(C)cc5)CCC4(C)C3CCC12C (centres undefined)
inactive: [1] 43.2% | [2] 20.1% | [3] 46.2% | [4] -31.4% | [5] 22.4% | [6] 24.1%

CC(Cl)CN(CC(C)Cl)c1ccc2c(c1)Cc1cc([N+](=O)[O-])ccc1-2 (centres undefined)
inactive: [1] 10.3% | [2] 5.7% | [3] 33.7% | [4] 25.9% | [5] 4.5% | [6] 12.7%

CC1=CC(=O)CCC12CCOC2=O (centres undefined)
inactive: [1] -54.1% | [2] -20.1% | [3] -21.3% | [4] -40.6% | [5] -13.2% | [6] -7.55%

CCCCCCCCCCP(=O)(O)O
inactive: [1] -4.9% | [2] -27.4% | [3] -13.3% | [4] -30.3% | [5] -1.6% | [6] -2.85%

CC(=O)OC1CC2(C)C(=CC1C1SCCS1)CCC1C2CCC2(C)C(OC(C)=O)CCC12 (centres undefined)
inactive: [1] -7.6% | [2] 3.2% | [3] -31.5% | [4] 14.7% | [5] -49.5% | [6] 11.3%

Cc1ccc(N2C(=O)C3C(C2=O)C2(Cl)C(Cl)=C(Cl)C3(Cl)C2(Cl)Cl)cc1Cl (centres undefined)
inactive: [1] -1.25% | [2] 3.25% | [3] -1.1% | [4] -36.1% | [5] 2.65% | [6] 9.5%

CCC[N+]12C(O)C(CC)C3CC1C1N(C)c4ccc(Br)cc4C14CC2C3C4O (centres undefined)
inactive: [1] 27.9% | [2] 8.3% | [3] 4.35% | [4] -12.3% | [5] 6.85% | [6] 20.9%

C[C@]12CC[C@H](O)C=C1CC[C@@H]1[C@@H]2CC[C@]2(C)C(c3ccc(=O)oc3)CC[C@]12O (some centres undefined)
inactive: [1] -2.85% | [2] -12.9% | [3] 17.9% | [4] 10.9% | [5] 0.05% | [6] 8.75%

CCOP(=O)(OCC)Oc1ccc(SC)cc1
inactive: [1] -7.85% | [2] -14.3% | [3] -9.65% | [4] -14.9% | [5] 12.9% | [6] -14.8%

CC1(C)OC2OCCC(N=[N+]=[N-])C2O1 (centres undefined)
inactive: [1] 0.85% | [2] -5.35% | [3] -0.95% | [4] -29.8% | [5] -0.75% | [6] -4.4%

Cc1ccc(N2CCNCC2C)cc1 (centres undefined)
inactive: [1] 6.15% | [2] -13.2% | [3] -4.6% | [4] 8.95% | [5] -9.25% | [6] 11.2%

C[C@H](CCC1SC1(C)C)C1CCC2(C)C3=C(CC[C@]12C)[C@@]1(C)CC[C@H](O)C(C)(C)C1CC3 (some centres undefined)
inactive: [1] 9.85% | [2] -11.2% | [3] -11.2% | [4] -48.8% | [5] -5.2% | [6] 1.9%

Cn1nnc(C(N)=O)n1
inactive: [1] -9.65% | [2] -15.2% | [3] -15.8% | [4] -12.8% | [5] -4.2% | [6] -18.8%

[O-][n+]1c2ccccc2nc2ccccc21
inactive: [1] 62.1% | [2] 34% | [3] 26.9% | [4] -9.55% | [5] 41.2% | [6] 55.7%

O=C(NCCc1ccccn1)c1ccc2cc(C(=O)N3CC(CCl)c4ccc([N+](=O)[O-])cc43)[nH]c2c1 (centres undefined)
inactive: [1] 8.65% | [2] -2% | [3] 3.95% | [4] 12.4% | [5] 2.95% | [6] -76.3%

COc1ccc(S(=O)(=O)F)cc1NC(=O)CCc1ccc(N2C(N)=NC(N)=NC2(C)C)cc1Cl
inactive: [4] 16.2% | [5] 4.7% | [6] 65.2%
active: [1] 79.8% | [2] 78.5% | [3] 86.8%

O=C(COc1cccc(Cl)c1)NCc1ccccc1NC(=O)c1ccc(S(=O)(=O)F)cc1
active: [1] 95.2% | [2] 84.3% | [3] 95.2% | [4] 89.9% | [5] 90.5% | [6] 95.8%

NCCc1c[nH]c2ccccc12
inactive: [1] 10.8% | [2] -3.3% | [3] -15.8% | [4] 9% | [5] -0.75% | [6] -12.8%

CCCCS(=O)(=O)Cl
inactive: [1] 34.5% | [2] 13.2% | [3] 9.8% | [4] -12.5% | [5] 29.8% | [6] 25.9%

O=C(NN=C1CCN(Cc2ccccc2)CC1)C(O)(c1ccccc1)c1ccccc1
inactive: [1] -13.6% | [2] -5.5% | [3] 13.8% | [4] -8.5% | [5] -14% | [6] -0.65%

CC1(C)OC2(C)CCC1C1C2N1C(=O)c1ccccc1 (centres undefined)
inactive: [1] 0.75% | [2] -9.75% | [3] 5.25% | [4] 4.95% | [5] 19.2% | [6] -6.2%

CC(Oc1ccc(-c2ccccc2)cc1)C(=O)O (centres undefined)
inactive: [1] -14.8% | [2] -1.25% | [3] -9.25% | [4] -4.8% | [5] -13.1% | [6] -23.4%

CN(C)P1(N(C)C)=NP(c2ccccc2)(c2ccccc2)=NP(N(C)C)(N(C)C)=N1
inactive: [1] 13.3% | [2] 20.9% | [3] 47.5% | [4] 24.2% | [5] 1.9% | [6] 48.2%

COc1ccc(C(C)CNCc2ccccc2)cc1 (centres undefined)
inactive: [1] 0.3% | [2] -1.35% | [3] 21.1% | [4] -10.8% | [5] -1.7% | [6] -1.45%

Cc1cc(Nc2ccc(N(CCCl)CCCl)cc2)c(C)cc1O
inactive: [1] 31.7% | [2] 10% | [3] 5.75% | [4] -5.85% | [5] -4.15% | [6] 6.8%

CCC(=O)N/N=C(\N)N[N+](=O)[O-]
inactive: [1] -16.1% | [2] -6.55% | [3] -20.5% | [4] -83.6% | [5] -3.1% | [6] -9.65%

COC(=O)c1cncn1C(C)c1cccc2ccccc12 (centres undefined)
active: [1] 90.7% | [2] 91% | [3] 79.2% | [5] 88.2% | [6] 89.3%
inactive: [4] 59%

COC(=O)C1C(C)N1P(=O)(OC)OC (centres undefined)
inactive: [1] 7.3% | [2] 3.65% | [3] -7.55% | [4] -44% | [5] -4.3% | [6] 6.6%

CNC(Cc1ccccc1)c1cccc(OC)c1O (centres undefined)
inactive: [1] -7.55% | [2] -25.6% | [3] -53.6% | [4] -28.4% | [5] -14.2% | [6] -10.8%
